miR-122 sensor – blocks miR-122 activity in Huh7 sensor cells; Huh7 miR-122 Renilla luciferase sensor, 48 h; neutral wells = 0, positive control = 100; activation (reporter increase), % at 12.5 µM; hit rate 0.3% among 340,000; AID 602342;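 active = mean replicate activation score at least 90 and every replicate individually at or above 90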;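 also: higher luciferase means less miR-122 activity so hits act as miR-122 inhibitors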
PGC1a acetyl inh – modulators of PGC1a acetylation | U2OS PGC1a acetylation, AlphaScreen anti-acetyl-lysine; with virally co-expressed GCN5 acetyltransferase | inhibition, % at 15.6 µM | hit rate 0.17% among 350,000 | AID 651687;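 active = every replicate shows inhibition of at least 40%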;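 also: 0% = neutral control wells and 100% = positive control wells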
DENV2 CPE rescue – protects cells from dengue virus 2 cytopathic effect | DENV2-infected cells, cytopathic effect rescue, plate reader | CPE inhibition, % at 9.99 µM | hit rate 1.7% among 350,000; in the data active = CPE inhibition above about 20%, passing the limit was not always enough; tested in BHK-21 cells;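 also: 0% = median of neutral control wells and 100% = median of positive control wells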
PvdQ acylase – blocks Pseudomonas aeruginosa PvdQ acylase activity; purified PvdQ acylase, fluorescence plate reader; inhibition, % at 10 µM; hit rate 0.063% among 340,000; AID 488965; in the data active = inhibition above about 30%, passing the limit was not always enough;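 also: 0% = vehicle neutral wells and 100% = reference inhibitor wells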
Statin myotox sup – suppression of simvastatin myotoxicity; C2C12 myotubes + simvastatin, ATP luminescence, 48 h; scaled: DMSO 0, geranylgeraniol control 100; rescue of ATP level, % at 7.49 µM; hit rate 0.78% among 330,000;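 active = mean ATP rescue above about 67%, or every replicate alone reaching that limit, limit read from the data, passing the limit was not always enough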;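 also: myotubes were challenged with 10 µM simvastatin during compound exposure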
* = called active by the depositor; ? = inconclusive; . = no result shown; [ ] = another dose, or the depositor's remark. Most compounds without a hit are left out; they make up all but 2.2% or so of the library.

SMILES | miR-122 sensor | PGC1a acetyl inh | DENV2 CPE rescue | PvdQ acylase | Statin myotox sup
Cc1noc(C)c1S(=O)(=O)N(C)C[C@H]1OCCCC[C@@H](C)Oc2ccc(NS(=O)(=O)c3ccc(Cl)cc3)cc2C(=O)N([C@@H](C)CO)C[C@@H]1C | -2[16.7 µM] | -14 | 31* | . | .
C[C@@H]1CN([C@@H](C)CO)S(=O)(=O)c2ccc(C#Cc3ccccc3)cc2O[C@H]1CN(C)C | -5[16.7 µM] | -33 | 0 | . | -30
C[C@H](CO)N1C[C@H](C)[C@H](CN(C)Cc2cccnc2)Oc2cc(-c3ccccc3F)ccc2S1(=O)=O | -10[16.7 µM] | -6 | -3 | . | -17
Cn1cnc(S(=O)(=O)N[C@H]2CC[C@H](CC(=O)NCC3CCCCC3)O[C@@H]2CO)c1 | . | 9 | -1 | . | -3
CC(C)(O)/C=C/C[C@](C)(O)C1CC[C@]2(C)C1[C@H](O[C@H]1O[C@@H](CO)[C@H](O)[C@@H](O)[C@@H]1O)CC1[C@@]3(C)CC[C@H](O)C(C)(C)C3[C@@H](O)C[C@]12C (stereo not given in full) | . | . | 42* | -17 | 5
CC1CCCCN1S(=O)(=O)c1ccc(C(=O)Nc2sccc2C(N)=O)cc1 (stereo not given) | -2 | -14 | . | 0 | 109*
C[C@H](NC(=O)[C@H]1[C@H](CO)[C@H]2Cn3c(cccc3=O)[C@@H]1N2Cc1cccnc1)c1ccccc1 | 0[16.7 µM] | . | 81* | . | 7
COc1ccc([C@H]2CC(=O)C=C(c3ccccc3)C2)cc1OC | 0 | -25 | -4 | -14 | 80*
CC1(C(=O)NNC(=O)c2cccc([N+](=O)[O-])c2)CC1Br (stereo not given) | -2 | -2 | 15 | . | 4
COc1ccc2c3c([nH]c2c1)[C@@H](CO)N(S(C)(=O)=O)CC31CCN(CC2CC2)CC1 | . | . | -8 | . | .
CC(C)(O)C#Cc1ccc([C@@H]2[C@@H](CO)N3CCCCN(C(=O)c4ccc(F)cc4)C[C@@H]23)cc1 | 17[16.7 µM] | 0 | 83* | . | -10
O=S(=O)(N[C@@H]1CC[C@@H](CCn2cc(-c3ccccn3)nn2)O[C@@H]1CO)c1cccc(F)c1 | . | -1 | -3 | . | 4
CC(=O)Nc1cc(C(=O)N2CCc3ccccc3C2)ccc1Sc1ccc(C)cc1 | . | . | . | 3 | .
CO[C@@H]1CN(C)C(=O)c2ccc(NS(C)(=O)=O)cc2OC[C@@H](C)NC[C@H]1C | -5[16.7 µM] | 2 | 0 | . | -4
Cc1ccc(NC(=O)CO/N=C(\N)c2ccccc2)cc1C | 3 | 6 | -17 | -13 | 95*
OC[C@@H]1[C@@H](c2ccccc2)C2(CN(Cc3cccnc3)C2)N1Cc1ccncc1 | . | 8 | 2 | . | .
CCN1CCN(c2ccc(S(=O)(=O)N3CCCCC3)cc2NC(=O)c2ccc(C)c(C)c2)CC1 | 2 | -10 | 38* | -11 | -6
Cc1ccc(-n2c(O)c(C=NC3CCS(=O)(=O)C3)c3ccccc3c2=O)cc1 (stereo not given) | 2 | -7 | . | 2 | -8
COc1cccc(-c2ccc3c(c2)[C@H]2[C@H](CCN2S(=O)(=O)c2cn(C)cn2)[C@H](CO)N3)c1 | 1[16.7 µM] | -2 | -4 | . | -14
CCCC(=O)Nc1ccc2c(c1)C(=O)N(C)[C@@H]1CC[C@@H](CC(=O)NCCOC)O[C@H]1CO2 | -10[16.7 µM] | 5 | -1 | . | -18
CCC(=O)Nc1ccc2c(c1)C(=O)N(C)[C@@H]1CC[C@H](CC(=O)O)O[C@H]1CO2 | 12[16.7 µM] | 7 | 24* | . | 20
CCCC#Cc1ccc([C@@H]2[C@@H](CO)N3CCCCN(Cc4cncnc4)C[C@H]23)cc1 | 6[16.7 µM] | -1 | . | . | .
CS(=O)(=O)N1CCC2(CC1)OCCN2S(=O)(=O)c1ccccc1 | . | . | -2 | -3 | -1
C[C@@H]1CN([C@@H](C)CO)C(=O)CCCn2cc(nn2)CO[C@H]1CN(C)S(=O)(=O)c1cccc(F)c1 | -3 | 3 | 1 | . | 0
C=CCn1c(N)c(C(=O)N2CCOCC2)sc1=S | -1 | 0 | . | -6 | -4
SMILES | miR-122 sensor | PGC1a acetyl inh | DENV2 CPE rescue | PvdQ acylase | Statin myotox sup
CCCCOP(=O)(c1ccc(N(C)C)cc1)C(O)c1ccc(OC)cc1 (stereo not given) | -5 | 82* | -2 | -15 | 2
CO[C@@H]1CN(C)C(=O)c2ccc(NS(=O)(=O)c3cn(C)cn3)cc2OC[C@@H](C)N(CC2CC2)C[C@H]1C | . | 0 | 21* | . | -12
C[C@@H]1CN([C@H](C)CO)C(=O)c2cc(NS(=O)(=O)c3cccs3)ccc2O[C@@H](C)CCCCO[C@@H]1CN(C)S(=O)(=O)c1cn(C)cn1 | 2[16.7 µM] | 9 | -6 | . | -6
O=C(Nc1cc(F)ccc1F)N1CC(=O)N2[C@H](CO)[C@H](c3ccc(-c4cccnc4)cc3)[C@@H]2C1 | . | 3 | 30* | . | .
COc1cc(C)c(C(C)C)cc1S(=O)(=O)NCCCn1ccnc1 | 14 | -20 | . | -4 | 114*
C[C@H]1CN([C@@H](C)CO)C(=O)c2cccc(NC(=O)Nc3cccc4ccccc34)c2O[C@H]1CN(C)C(=O)Nc1ccc(C(F)(F)F)cc1 | . | -11 | 32* | . | .
O=C(Nc1ccccc1C(=O)NC(Cc1ccccc1)C(=O)NC1CCCCCC1)c1ccccc1 (stereo not given) | 2 | 1 | . | -13 | 119*
CCC(=O)Nc1ccc2c(c1)C(=O)N(C)[C@H]1CC[C@@H](CC(=O)N[C@@H](C)c3ccccc3)O[C@H]1CO2 | 4[16.7 µM] | 4 | 71* | . | 7
N#Cc1ccc(Oc2ccc(/C=N/O)cn2)cc1 | -8 | 0 | . | -2 | 122*
CC(C)CN(C[C@@H]1N[C@@H](CO)[C@@H]1c1ccccc1)C(=O)CN(C)C | 14[16.7 µM] | -4 | 40* | . | -14
CCC(=O)Nc1ccc2c(c1)C(=O)N(C)C[C@H](OC)[C@H](C)CN(Cc1cncnc1)[C@H](C)CO2 | -9[16.7 µM] | 2 | . | . | -5
Cn1nc(C(=O)N2CCCCC2)c2c1-c1ccccc1S(=O)(=O)C2 | -10 | 48* | -4 | -6 | 6
Cc1cc(=O)oc(C)c1C(=O)NCCC(C)C | -7 | 7 | -1 | -8 | -24
O=C(C[C@H]1C/C=C\CC[C@H](Cc2ccc(F)cc2)C(=O)O[C@@H](c2ccccc2)CNC1=O)N[C@H](CO)Cc1ccccc1 | . | . | 86* | -2 | -20
Cc1ccc([C@H]2C[C@@H](n3cc(-c4ccc(F)cc4)nn3)[C@H](O)CN2C(=O)c2cccs2)cc1 | 21 | 12 | 32* | . | 9
C[C@@H]1CCCCO[C@@H](CN(C)S(C)(=O)=O)[C@H](C)CN([C@@H](C)CO)C(=O)c2cc(NS(=O)(=O)c3ccc(Cl)cc3)ccc2O1 | 2[16.7 µM] | -15 | 84* | . | 42
CCS(=O)(=O)N1CCCCN2[C@H](C1)[C@@H](c1ccc(C#Cc3ccccn3)cc1)[C@@H]2CO | 9[16.7 µM] | 0 | ? | . | -5
C[C@@H]1CN([C@@H](C)CO)C(=O)c2cc(NC(=O)Nc3ccc(F)cc3)ccc2O[C@@H](C)CCCCO[C@@H]1CN(C)S(=O)(=O)c1cn(C)cn1 | 3[16.7 µM] | -1 | -6 | . | .
O=C(NNC(=O)C12CC3CC(CC(C3)C1)C2)c1cccc([N+](=O)[O-])c1 | -4 | 9 | 20* | -15 | 1
